# Reference: PubChem BioAssay AID1645838 (ICCB-Longwood Screening Facility, Harvard Medical School, 2021)
# Values joined by “and” are separate entries in the source; they are usually repeats but may differ in a detail not shown here. Equal entries are not always repeated. In all, about 2,000 compounds went through this assay and about 100 (5%) were called active. Cut-off read from the data, not from the text of the source: active = z-score above about 2; inactive = the rest. Only a selection was taken, and actives are over-represented in it overall. Some structures have more than one record in an assay (separate samples or runs), and their calls can disagree.
# Assay: supercomplex reporter luminescence per Hoechst cell count – Hoechst nuclei count (AID 1645838);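 note: control cybrid cells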;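 for z-score: higher means more mitochondrial supercomplex formation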
# Settings: Cells, luminescence/Hoechst cell count ratio; for z-score: stronger effect = higher value; for cell count: measured here: cell number, Hoechst nuclei count
# [1] = library stock concentration (final well concentration not given) 46 uM
# [2] = library stock concentration (final well concentration not given) 278 uM
# [3] = library stock concentration (final well concentration not given) 1.67 mM
# [4] = library stock concentration (final well concentration not given) 10 mM
# [5] = library stock concentration (final well concentration not given) 80 uM
# [6] = library stock concentration (final well concentration not given) 400 uM
# [7] = library stock concentration (final well concentration not given) 2 mM
structure (smiles),measurement,setting,value
CCCC[C@H](C)C[C@H](O)/C=C/[C@H]1[C@H](O)CC(=O)[C@@H]1CCCCC(CC(=O)O)OC (stereo not given in full),z-score,,-0.235 (inactive)
same,cell count,,5180
CC(C)OC(=O)N1CCC(Oc2ncnc3c2cnn3-c2ccc(S(C)(=O)=O)cc2F)CC1,z-score,[1],-0.707 (inactive)
same,z-score,[2],-0.537 (inactive)
same,z-score,[3],-0.462 (inactive)
same,z-score,[4],-0.531 (inactive)
same,cell count,[1],7670
same,cell count,[2],7400
same,cell count,[3],7330
same,cell count,[4],7200
CCCCC/C=C\C/C=C\CCCCCCCC(=O)O[C@H](COC(=O)CCCCCCCCCCCCCCC)COP(=O)(O)OCCN,z-score,,-0.42 (inactive)
same,cell count,,5090
CC(C)(C)OC(=O)Nc1ccc(-c2cc(C(=O)NCCCCCCC(=O)NO)no2)cc1,z-score,,4.81 (active)
same,cell count,,3910
CC(C)(C)CC1NC(C(=O)NC2CCC(O)CC2)C(c2cccc(Cl)c2F)[C@]12C(=O)Nc1cc(Cl)ccc12 (stereo not given in full),z-score,[1],-0.637 (inactive)
same,z-score,[2],-0.742 (inactive)
same,z-score,[3],-0.98 (inactive)
same,z-score,[4],-1.86 (inactive)
same,cell count,[1],7790
same,cell count,[2],7430
same,cell count,[3],8360
same,cell count,[4],7510
CC(C)(C)C(O)C=Cc1ccc2c(c1)OCO2 (stereo not given),z-score,[5],0.0878 (inactive)
same,z-score,[6],0.509 (inactive)
same,z-score,[7],0.124 (inactive)
same,z-score,[4],0.138 (inactive)
same,cell count,[5],5100
same,cell count,[6],4800
same,cell count,[7],5050
same,cell count,[4],5260
CN1CCN(CCOc2cc(OC3CCOCC3)c3c(Nc4c(Cl)ccc5c4OCO5)ncnc3c2)CC1,outcome,library stock 10 mM,inactive; censored for cell count
same,z-score,[5],0.0594 (inactive) and -0.195 (inactive)
same,z-score,[6],0.376 (inactive) and 0.19 (inactive)
same,z-score,[7],1.62 (inactive) and 2.74 (active)
same,cell count,[5],4300 and 6110
same,cell count,[6],4050 and 5610
same,cell count,[7],3190 and 3140
O=C1C(c2ccccc2)N(c2ccc(Br)cc2)C(=O)N1c1ccc(Br)cc1 (stereo not given),z-score,,-0.397 (inactive)
same,cell count,,4960
CC#CCC(C)C(O)C=CC1C(O)C[C@@H]2CC(=CCCCC(=O)O)C[C@@H]12 (stereo not given in full),z-score,[5],-0.0626 (inactive)
same,z-score,[6],-0.295 (inactive)
same,z-score,[7],0.193 (inactive)
same,z-score,[4],0.43 (inactive)
same,cell count,[5],5530
same,cell count,[6],5750
same,cell count,[7],5230
same,cell count,[4],4650
Cn1cc(-c2ccc3c(c2)CCN3C(=O)Cc2cccc(C(F)(F)F)c2)c2c(N)ncnc21,z-score,[1],-0.404 (inactive)
same,z-score,[2],-0.312 (inactive)
same,z-score,[3],-0.398 (inactive)
same,z-score,[4],0.717 (inactive)
same,cell count,[1],6450
same,cell count,[2],6260
same,cell count,[3],6230
same,cell count,[4],4040
COc1cccc(-c2cn(-c3ccc(CCN4CCC(O)CC4)cc3)c3ncnc(N)c23)c1,z-score,[1],-0.0662 (inactive)
same,z-score,[2],-0.203 (inactive)
same,z-score,[3],0.503 (inactive)
same,z-score,[4],6.01 (active)
same,cell count,[1],6890
same,cell count,[2],6710
same,cell count,[3],6410
same,cell count,[4],2860
Nc1ncnc2c1c(-c1ccc(Oc3ccccc3)cc1)cn2C1CCCC1,z-score,[5],0.00446 (inactive)
same,z-score,[6],0.328 (inactive)
same,z-score,[7],0.396 (inactive)
same,z-score,[4],0.246 (inactive)
same,cell count,[5],4810
same,cell count,[6],4230
same,cell count,[7],4080
same,cell count,[4],3660
CCCCCC(O)CCC1C(O)C[C@H]2Cc3c(cccc3OCC(=O)O)C[C@@H]12 (stereo not given in full),z-score,[5],-0.232 (inactive)
same,z-score,[6],-0.452 (inactive)
same,z-score,[7],-0.204 (inactive)
same,z-score,[4],-0.825 (inactive)
same,cell count,[5],6220
same,cell count,[6],5860
same,cell count,[7],5910
same,cell count,[4],6040
CCCCC/C=C\C/C=C\CCCCCCCC(=O)OCC(COC(=O)CCCCCCCCCCCCCCC)OC(=O)CCCCCCC/C=C\CCCCCCCC (stereo not given),z-score,,0.273 (inactive)
same,cell count,,5490
O=C(Nc1nnc(-c2ccco2)o1)c1cc(-c2ccccc2)nc2ccccc12,z-score,[1],0.451 (inactive)
same,z-score,[2],0.815 (inactive)
same,z-score,[3],0.151 (inactive)
same,z-score,[4],2.24 (active)
same,cell count,[1],6600
same,cell count,[2],6010
same,cell count,[3],6640
same,cell count,[4],4920
CCCC(=O)Nc1nc(-c2ccccc2)cc(-c2ccccc2)n1,z-score,[5],-0.0977 (inactive)
same,z-score,[6],0.0694 (inactive)
same,z-score,[7],-0.49 (inactive)
same,z-score,[4],-0.335 (inactive)
same,cell count,[5],5390
same,cell count,[6],5300
same,cell count,[7],4980
same,cell count,[4],5140
COC(=O)C(NC(=O)c1cc(-c2ccccc2)nc2ccccc12)c1ccccc1 (stereo not given),z-score,[1],-0.299 (inactive)
same,z-score,[2],-0.209 (inactive)
same,z-score,[3],-0.176 (inactive)
same,z-score,[4],-0.0618 (inactive)
same,cell count,[1],6610
same,cell count,[2],6570
same,cell count,[3],6890
same,cell count,[4],6540
CCCC/C=C/C=C/C=C\CCCCCCCC(=O)OC,z-score,,0.121 (inactive)
same,cell count,,4950
O=C(O)CCC/C=C\C[C@@H]1C(=O)C[C@@H](O)[C@@H]1/C=C/[C@@H](O)CCc1ccccc1,z-score,,0.113 (inactive)
same,cell count,,5100
O=C1C(Cc2ccc(O)cc2)N2C(=O)CCN(C(=O)NCc3ccccc3)C2CN1Cc1cccc2ccccc12 (stereo not given),z-score,[1],-0.329 (inactive)
same,z-score,[2],-0.452 (inactive)
same,z-score,[3],-1.5 (inactive)
same,z-score,[4],-0.675 (inactive)
same,cell count,[1],7210
same,cell count,[2],7220
same,cell count,[3],7090
same,cell count,[4],4220
CN(C)CCC1(c2ccc(Cl)cc2)Cc2ccccc2C(=O)O1 (stereo not given),z-score,[1],-0.548 (inactive)
same,z-score,[2],-0.51 (inactive)
same,z-score,[3],-0.496 (inactive)
same,z-score,[4],0.011 (inactive)
same,cell count,[1],6980
same,cell count,[2],6360
same,cell count,[3],6480
same,cell count,[4],6170
